The source made the active and inactive calls.
Tests used:
Albumin (Bos taurus) = Albumin (Bos taurus) (UniProt P02769); assay: bovine serum albumin binders on microarray, profiling panel, artefact control for SMM control protein annotation, biochemical, small-molecule microarray, Alexa647 label, 635/667 nm fluorescence (AID 1118); conditions: BSA-A647 binding, fluorescence 635 nm, higher = more signal;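 further: score merges 667 nm emission intensity and signal-to-noise per printed compound spot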
[1] = small-molecule microarray binders of probe aXIP, primary screen, biochemical, NeuroSMM set, 635/667 nm fluorescence (AID 1119); conditions: higher = more signal, called active from +8 up or from −8 down;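 further: probe is the protein aXip251-270 applied at 1 µg/mL to compound-printed slides; binding of probe to printed compounds measured as 667 nm fluorescence plus signal to noise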
[2] = small-molecule binders of probe aNOTCH3, primary screen, biochemical, small-molecule microarray, 635/667 nm fluorescence (AID 1120); conditions: higher = more signal;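 further: probe is a biotin-tagged antibody raised against NOTCH3 rather than NOTCH3 protein; score merges spot fluorescence near 667 nm with spot signal to noise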
[3] = small-molecule binders of probe aNOTCH2, primary screen, biochemical, small-molecule microarray, 635/667 nm fluorescence (AID 1121); conditions: higher = more signal;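 further: score merges feature fluorescence read at 667 nm with its signal to noise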
[4] = biological target: Carbonic anhydrase 2 (Homo sapiens) (UniProt P00918); assay: CAII small-molecule binders, profiling panel, biochemical, small-molecule microarray, Alexa647-labelled CAII (AID 1122); conditions: CAII-A647 binding fluorescence, higher = more signal
[5] = COS7 lysate on small-molecule microarray, probe aHis, 635 nm (AID 1123); conditions: COS7 cell lysate, fluorescence, higher = more signal;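 further: z-score combines 667nm fluorescence intensity with signal-to-noise per printed compound spot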
[6] = compound binding in COS7 lysate, probe aLAP1, primary screen, cell lysate, small-molecule microarray (AID 1124); conditions: probe aLAP1, fluorescence, higher = more signal;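 further: lysate comes from COS7 cells expressing LAP1 and is applied at 0.3 µg/mL; score merges spot fluorescence near 667 nm with signal-to-noise over triplicate slides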
Sam68 (KHDRBS1) = assay: Sam68 small-molecule binders, primary screen, biochemical, small-molecule microarray, 635 nm fluorescence (AID 1125); conditions: small-molecule microarray binding, higher = more signal;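 further: score merges 667 nm channel intensity with signal to noise over triplicate slides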
[7] = test system: Chordin-like protein 2 (CHRDL2); assay: CHRDL2 small-molecule binders, primary screen, biochemical, small-molecule microarray, 635 nm fluorescence (AID 1126); conditions: small-molecule microarray binding, fluorescence 635 nm; higher = more signal;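 further: printed compound slides probed with Chrdl2 protein at 4 µg/mL for 1 h at 4 C; score merges 667 nm emission intensity with signal to noise over three replicate slides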
[8] = biological target: Concanavalin-A (Canavalia ensiformis) (UniProt P02866); assay: ConA small-molecule binders, primary screen, artefact control for SMM control protein annotation, biochemical, small-molecule microarray, Alexa647 label, 635 nm (AID 1127); conditions: ConA-A647 binding fluorescence, higher = more signal;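 further: z combines 667 nm emission intensity with signal-to-noise across three replicate slides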
[9] = anti-His antibody binders, primary screen, artefact control for SMM control protein annotation, biochemical, small-molecule microarray, 635 nm fluorescence (AID 1128); conditions: anti-His Alexa647 antibody binding, higher = more signal;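 further: score merges feature fluorescence with signal-to-noise for each printed compound spot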
[10] = test system: Human papillomavirus type 1a E7 protein (residues 1-88); assay: HPV1a E7 small-molecule binders, primary screen, biochemical, small-molecule microarray, residues 1-88, 635 nm (AID 1129); conditions: small-molecule microarray binding, fluorescence 635 nm; higher = more signal
[11] = biological target: Focal adhesion kinase 1 (Homo sapiens) (UniProt Q05397); assay: small-molecule microarray binders of FAK, primary screen, biochemical, 635/667 nm fluorescence, BSA, DTT (AID 1130); conditions: PTK2 binding, 635 nm fluorescence, higher = more signal;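 further: composite of spot emission at 667 nm and signal to noise over triplicate slides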
[12] = test system: Fibrinogen (Alexa647-labelled); assay: fibrinogen binders on compound microarrays, profiling panel, artefact control for SMM control-protein annotation, biochemical, small-molecule microarray, 635/667 nm fluorescence (AID 1131); conditions: fibrinogen-A647 binding fluorescence, higher = more signal;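 further: z-score merges 667 nm fluorescence with per-spot signal-to-noise over triplicate slides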
[13] = biological target: Follistatin (Homo sapiens) (UniProt P19883); assay: follistatin binders on small-molecule microarrays, primary screen, biochemical, small-molecule microarray, 635/667 nm fluorescence (AID 1132); conditions: FST binding, 635 nm fluorescence, higher = more signal
[14] = biological target: Fibroblast growth factor 2 (Homo sapiens) (UniProt P09038); assay: FGF2 binders on small-molecule microarrays, primary screen, biochemical, small-molecule microarray, 635/667 nm fluorescence (AID 1133); conditions: small-molecule microarray binding, FGF2, fluorescence 635/667; higher = more signal
[15] = mitochondrial membrane potential change in A549 cells, profiling panel, cell-based, JC-1 fluorescence, basal, 24 h, 100 nL (AID 1138); conditions: higher = more signal;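 further: A549 lung adenocarcinoma cells under basal conditions with no added stimulus; test concentration not given here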
Lefty1 = Lefty1 binders on small-molecule microarrays, primary screen, biochemical, small-molecule microarray, 635/667 nm fluorescence (AID 1139); conditions: small-molecule microarray binding, fluorescence 635/667; higher = more signal
[16] = test system: wheat germ agglutinin (Triticum aestivum), Alexa647-labelled; assay: wheat germ agglutinin binders on compound microarrays, profiling panel, artefact control for SMM control-protein annotation, biochemical, small-molecule microarray, 635/667 nm fluorescence (AID 1140); conditions: WGA-A647 binding, 635 nm fluorescence, higher = more signal;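 further: score merges 667 nm feature emission with signal to noise over triplicate slides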
[17] = biological target: Luciferin 4-monooxygenase (Photinus pyralis) (UniProt P08659); assay: firefly luciferase enzyme inhibitors, primary screen, biochemical, luminescence, purified enzyme, 2006 set (AID 1141); conditions: SteadyGlo luminescence, 30 min, higher = more signal, called active from +8 up or from −8 down;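 further: cell-free assay with purified firefly luciferase at 100 ng per well in PBS; test concentration not given here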
Chain of Luciferin 4-monooxygenase (Photinus pyralis) (P08659 whole entry, looked up): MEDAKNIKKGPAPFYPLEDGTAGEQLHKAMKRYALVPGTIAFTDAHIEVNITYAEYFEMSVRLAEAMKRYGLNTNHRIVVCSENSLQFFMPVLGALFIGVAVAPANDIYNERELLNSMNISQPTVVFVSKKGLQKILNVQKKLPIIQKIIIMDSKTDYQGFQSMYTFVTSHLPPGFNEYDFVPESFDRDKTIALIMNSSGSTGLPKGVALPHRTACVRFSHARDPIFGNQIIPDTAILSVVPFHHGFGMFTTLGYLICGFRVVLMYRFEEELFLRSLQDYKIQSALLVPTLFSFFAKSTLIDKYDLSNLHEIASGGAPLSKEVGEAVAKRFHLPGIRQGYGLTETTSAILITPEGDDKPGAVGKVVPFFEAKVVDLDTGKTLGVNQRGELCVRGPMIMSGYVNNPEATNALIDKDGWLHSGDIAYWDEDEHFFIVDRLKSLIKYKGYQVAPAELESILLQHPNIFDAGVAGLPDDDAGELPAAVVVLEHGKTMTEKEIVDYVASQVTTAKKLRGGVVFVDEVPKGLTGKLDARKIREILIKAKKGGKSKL

Chain of Concanavalin-A (Canavalia ensiformis) (P02866 whole entry, looked up): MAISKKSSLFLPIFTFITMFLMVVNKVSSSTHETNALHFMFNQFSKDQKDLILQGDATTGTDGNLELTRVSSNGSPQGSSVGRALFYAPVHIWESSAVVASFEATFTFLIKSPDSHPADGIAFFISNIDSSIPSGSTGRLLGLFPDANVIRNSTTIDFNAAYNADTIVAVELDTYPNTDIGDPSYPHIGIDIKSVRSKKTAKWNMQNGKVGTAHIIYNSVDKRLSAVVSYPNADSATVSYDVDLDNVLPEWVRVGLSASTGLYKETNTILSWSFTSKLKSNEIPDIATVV
Chain of Fibroblast growth factor 2 (Homo sapiens) (P09038 whole entry, looked up): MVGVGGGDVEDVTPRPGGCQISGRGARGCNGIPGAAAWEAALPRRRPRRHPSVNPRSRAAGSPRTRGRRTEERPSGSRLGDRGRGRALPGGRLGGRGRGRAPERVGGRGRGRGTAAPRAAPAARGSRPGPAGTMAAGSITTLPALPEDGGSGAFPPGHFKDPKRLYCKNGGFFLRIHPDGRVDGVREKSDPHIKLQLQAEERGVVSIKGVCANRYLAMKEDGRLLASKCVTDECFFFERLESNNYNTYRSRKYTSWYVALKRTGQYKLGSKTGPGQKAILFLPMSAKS
Chain of Albumin (Bos taurus) (P02769 whole entry, looked up): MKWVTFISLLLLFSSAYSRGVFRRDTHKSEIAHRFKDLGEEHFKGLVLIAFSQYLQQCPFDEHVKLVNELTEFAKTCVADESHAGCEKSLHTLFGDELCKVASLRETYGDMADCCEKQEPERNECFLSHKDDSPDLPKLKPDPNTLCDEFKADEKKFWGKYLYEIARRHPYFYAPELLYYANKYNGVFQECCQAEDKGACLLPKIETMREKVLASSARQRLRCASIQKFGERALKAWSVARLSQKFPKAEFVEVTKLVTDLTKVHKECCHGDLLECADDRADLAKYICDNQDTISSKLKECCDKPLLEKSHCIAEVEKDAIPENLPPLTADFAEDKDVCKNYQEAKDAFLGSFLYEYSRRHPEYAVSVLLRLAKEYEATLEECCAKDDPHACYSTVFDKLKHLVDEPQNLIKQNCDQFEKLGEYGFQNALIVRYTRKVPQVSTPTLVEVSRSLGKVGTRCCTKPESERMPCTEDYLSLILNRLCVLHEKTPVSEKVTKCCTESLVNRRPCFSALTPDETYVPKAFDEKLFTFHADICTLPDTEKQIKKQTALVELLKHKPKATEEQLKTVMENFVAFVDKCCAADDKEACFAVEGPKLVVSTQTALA
Chain of Follistatin (Homo sapiens) (P19883 whole entry, looked up): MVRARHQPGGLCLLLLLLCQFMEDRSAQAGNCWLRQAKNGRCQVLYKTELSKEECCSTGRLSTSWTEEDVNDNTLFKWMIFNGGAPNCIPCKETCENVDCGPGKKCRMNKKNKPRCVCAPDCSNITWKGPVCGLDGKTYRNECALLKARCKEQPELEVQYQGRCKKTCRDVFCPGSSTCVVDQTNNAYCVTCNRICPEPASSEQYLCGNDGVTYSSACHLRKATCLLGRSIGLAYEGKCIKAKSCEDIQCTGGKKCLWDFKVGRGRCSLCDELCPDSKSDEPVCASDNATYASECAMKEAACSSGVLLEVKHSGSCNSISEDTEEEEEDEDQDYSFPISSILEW
Chain of Focal adhesion kinase 1 (Homo sapiens) (Q05397 whole entry, looked up): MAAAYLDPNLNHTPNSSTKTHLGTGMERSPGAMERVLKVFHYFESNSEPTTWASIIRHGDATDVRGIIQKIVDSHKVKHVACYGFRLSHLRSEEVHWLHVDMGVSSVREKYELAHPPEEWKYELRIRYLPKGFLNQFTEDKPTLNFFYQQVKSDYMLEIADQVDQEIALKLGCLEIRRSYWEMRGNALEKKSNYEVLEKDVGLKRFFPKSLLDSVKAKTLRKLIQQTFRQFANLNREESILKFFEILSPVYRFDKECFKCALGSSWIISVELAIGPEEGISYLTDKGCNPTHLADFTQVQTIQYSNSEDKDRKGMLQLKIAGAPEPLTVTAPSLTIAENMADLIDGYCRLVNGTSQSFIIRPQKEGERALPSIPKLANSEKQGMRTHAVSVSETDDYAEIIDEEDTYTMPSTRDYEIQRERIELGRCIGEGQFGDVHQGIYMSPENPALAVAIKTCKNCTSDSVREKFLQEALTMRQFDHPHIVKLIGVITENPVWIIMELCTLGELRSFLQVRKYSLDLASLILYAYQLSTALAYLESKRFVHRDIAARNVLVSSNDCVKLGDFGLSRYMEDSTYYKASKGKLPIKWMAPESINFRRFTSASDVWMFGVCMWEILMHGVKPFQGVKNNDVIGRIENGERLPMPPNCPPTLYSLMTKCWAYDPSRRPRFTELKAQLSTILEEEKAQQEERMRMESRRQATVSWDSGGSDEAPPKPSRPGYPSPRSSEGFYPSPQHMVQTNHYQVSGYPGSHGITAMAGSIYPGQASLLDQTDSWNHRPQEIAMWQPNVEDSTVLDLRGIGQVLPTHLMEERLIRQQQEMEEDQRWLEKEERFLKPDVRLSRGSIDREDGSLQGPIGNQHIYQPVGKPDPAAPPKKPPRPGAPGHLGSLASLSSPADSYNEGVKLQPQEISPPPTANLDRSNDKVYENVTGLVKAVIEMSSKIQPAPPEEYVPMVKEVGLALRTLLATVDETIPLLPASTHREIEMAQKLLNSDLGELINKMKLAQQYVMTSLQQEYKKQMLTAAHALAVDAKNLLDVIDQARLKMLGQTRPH

Row | Structure (SMILES) | composite z-score (Albumin (Bos taurus)) | composite Z-score [1] | composite z-score [2] | composite z-score [3] | composite z-score [4] | composite z-score [5] | composite z-score [6] | composite z-score (Sam68 (KHDRBS1)) | composite z-score [7] | composite z-score [8] | composite z-score [9] | composite z-score [10] | composite z-score [11] | composite z-score [12] | composite z-score [13] | composite z-score [14] | z-score [15] | composite z-score (Lefty1) | composite z-score [16] | z-score [17]
1 | O=C1OCCC/C=C\[C@H]2OC34C=CCN(Cc5ccccc5)C(=O)[C@H]3N(CCO)C(=O)[C@@H]4C12 (stereo not given in full) | -0.78 | 0.822 (inactive) | 0.157 | -0.0658 | 0.885 | 1.11 | 0.623 | 0.747 | -0.32 | -0.619 | -0.941 | 0.444 | -0.287 | -0.956 | -0.296 | -0.259 | 1.64 | 0.398 | -0.889 | -1.56 (inactive)
2 | COC(=O)[C@@]1(Cc2ccc(F)cc2)[C@H]2c3cc(C(=O)N(C)C)n(CCF)c3C[C@H]2CN1C(=O)c1ccccc1 | 0.914 | 0.312 (inactive) | -0.0044 | 0.057 | 0.733 | 2.6 | 0.89 | 0.706 | -0.411 | 0.476 | 1.67 | 0.911 | 0.0655 | 0.911 | -0.0051 | -0.162 | 0.656 | -0.45 | 0.338 | -1.09 (inactive)
3 | CO[C@H]1O[C@H](CO)[C@@H](OC(=O)CCc2ccccc2)[C@@H]2OC(=O)[C@@H](Cc3ccc4ccccc4c3)C/C=C/C[C@H](Cc3ccc4ccccc4c3)C(=O)O[C@@H]12 | 0.199 | 0.128 (inactive) | -0.21 | -0.172 | 0.191 | 1.18 | 0.273 | -0.183 | -1.34 | 0.208 | 0.0781 | 0.0444 | 0.138 | -0.142 | -0.564 | -0.512 | 1.98 | -0.346 | -0.228 | -0.958 (inactive)
4 | COc1ccc([Si](C)(C)[C@@H]2[C@@H](CC(=O)N(CCO)Cc3ccccc3)O[C@]3(C(=O)N(Cc4cccc(I)c4)c4ccccc43)[C@H]2C)cc1 | -0.783 | 0.0089 (inactive) | 0.0522 | -0.0576 | 0.364 | 0.763 | 0.363 | 1.01 | 1.12 | 0.779 | 0.853 | 1.12 | -0.14 | 0.604 | 1.48 | 1.68 | -0.781 | 1.51 | 0.618 | -0.216 (inactive)
5 | COCCOC(=O)N1C(=O)[C@@]2(c3cc(C#CCNC(N)=O)ccc31)[C@H](c1ccc(O)cc1)N1[C@H](c3ccccc3)[C@H](c3ccccc3)OC(=O)[C@H]1[C@@H]2C(=O)N1CCc2cc(OC)c(OC)cc2C1 | 0.397 | 0.443 (inactive) | 0.0962 | -0.0928 | 0.414 | 0.781 | -0.0347 | 1.21 | 0.431 | 0.764 | 1.24 | 1.11 | 1.33 | 0.336 | 1.36 | 0.636 | -0.683 | 0.8 | 0.815 | -1.45 (inactive)
6 | COCCOC(=O)N1C(=O)[C@@]2(c3cc(C#CCC(C(=O)OC)C(=O)OC)ccc31)[C@H](c1ccc(O)cc1)N1[C@H](c3ccccc3)[C@H](c3ccccc3)OC(=O)[C@H]1[C@@H]2C(=O)N1CCc2cc(OC)c(OC)cc2C1 | -0.0894 | -0.262 (inactive) | 0.147 | -0.0166 | 0.378 | 1.12 | 0.761 | 1.29 | 0.242 | 0.903 | 2.46 | 1.2 | 0.362 | 0.741 | 1.27 | 1.26 | 0.627 | 0.633 | 0.801 | -1.05 (inactive)
7 | COCCCNC(=O)[C@@]1(c2ccc([N+](=O)[O-])cc2)CC(=O)N(C2CCCCC2)[C@@H]1c1ccc(CO)cc1I | -0.102 | 2.09 (inactive) | -0.095 | 0.0409 | 0.427 | 2.23 | 0.426 | 1.03 | 0.151 | 1.14 | 3.3 | 1.2 | 0.964 | 0.014 | 1.45 | 1.44 | 2.77 | 0.418 | 0.524 | -0.883 (inactive)
8 | COCCOC(=O)N1C(=O)[C@@]2(c3cc(C#CCNC(N)=O)ccc31)[C@H](C(N)=O)[C@H]1C(=O)O[C@H](c3ccccc3)[C@H](c3ccccc3)N1[C@@H]2c1ccc(O)cc1 | -0.153 | 0.003 (inactive) | 0.153 | 0.234 | 0.606 | 0.609 | -0.545 | -0.148 | 0.267 | -0.267 | 1.78 | -0.767 | -0.284 | -0.424 | 0.994 | 0.287 | 0.222 | 0.115 | -0.113 | -2.19 (inactive)
9 | CCCCC(=C=CC[C@@H](O)c1ccc(OCCO)cc1)CCO | 0.543 | 0.742 (inactive) | -0.0947 | -0.12 | 0.755 | 1.46 | 0.145 | 0.118 | -0.346 | -0.321 | 1.83 | 0.407 | 0.814 | 0.0258 | 0.66 | 0.329 | 1.57 | 0.452 | 1.16 | -1.91 (inactive)
10 | CC(C)(C)OC(=O)N1[C@@H](C=C(Br)Br)COC1(C)C | -0.121 | 0.274 (inactive) | 0.0522 | -0.104 | -0.0481 | 0.259 | 0.136 | 0.839 | 0.644 | 0.556 | 0.286 | 0.974 | -0.0276 | 0.592 | 0.652 | 0.65 | 0.206 | 0.519 | -0.0422 | -1.04 (inactive)
11 | C[N+](C)(C)CCCC[C@@H]1NC(=O)[C@H]2C[C@@H](C(=O)NCCCCCN)[C@@H](c3ccc(O)cc3)N2C1=O | 0.567 | -0.116 (inactive) | -0.0586 | -0.053 | 0.67 | 1.14 | 0.736 | 1.3 | 0.444 | 1.18 | 3.32 | 1.21 | 0.599 | 1.04 | 1.39 | 1.66 | 0.729 | 1.7 | 1.36 | -0.993 (inactive)
12 | COCCOC(=O)N1C(=O)[C@@]2(c3ccccc31)[C@H](C(=O)Nc1nc3ccccc3s1)[C@H]1C(=O)O[C@H](c3ccccc3)[C@H](c3ccccc3)N1[C@@H]2c1ccccc1OCCO | 0.0171 | 0.0308 (inactive) | 0.291 | -0.0684 | 0.526 | 1.54 | 1.63 | 1.3 | 0.145 | 1.08 | 1.55 | 1.19 | -0.0016 | 0.941 | 1.17 | 0.676 | -2.3 | 0.42 | 1.19 | -0.653 (inactive)
13 | O=C1O[C@H](c2ccccc2)[C@H](c2ccccc2)N2[C@H]1[C@@H](C(=O)Nc1nc3ccccc3s1)[C@]1(C(=O)Nc3ccccc31)[C@H]2c1ccccc1OCCO | 0.939 | 0.417 (inactive) | 0.0242 | -0.014 | 0.393 | 2.24 | 0.921 | 1.29 | -0.131 | 0.668 | 1.71 | 0.813 | 0.832 | 0.966 | 0.453 | 0.64 | -1.84 | 0.0835 | 1.02 | 0.389 (inactive)
14 | COCCOC(=O)N1C(=O)[C@@]2(c3cc(C#CC4=CCCCC4)ccc31)[C@H](c1ccc(O)cc1)N1[C@H](c3ccccc3)[C@H](c3ccccc3)OC(=O)[C@H]1[C@@H]2C(=O)N1CCc2cc(OC)c(OC)cc2C1 | 0.699 | -0.007 (inactive) | -0.0014 | -0.0454 | 0.468 | 2.29 | 0.743 | 1.28 | -0.329 | 0.753 | 1.38 | 1.19 | 0.567 | 0.789 | 0.427 | 0.423 | 0.273 | 0.0605 | 0.726 | 0.0369 (inactive)

From PubChem BioAssay
